According to PubChem BioAssay (Tox21):
Results filed as inconclusive are left out. Activity calls are given as the source filed them. Unless noted, calls follow the shape of the dose curve; as a rule, active = well fitted curve in the direction sought with a large enough effect in the repeat runs; inconclusive = weak or mixed curves; inactive = no such curve, though single readings can be large; an effect the other way counts as inactive or inconclusive.

Assays:
[1] = qHTS assay to identify small molecule agonists of H2AX (AID 1224845; active = well fitted activation curve with a large enough effect in the signal ratio in the repeat runs, not every such curve was filed as active; the % refers to the signal ratio; also: potency is read from the fitted curve at half-maximal effect)
Summary of the method: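 Wild-type CHO-K1 cells, plated overnight, exposed 3hr at 37C to 15 concentrations (0.76% DMSO final). Lysed, then HTRF anti-pH2AX (S139) cryptate and anti-H2AX-d2 antibodies, 24 hr room temperature; 665/620 nm emission read.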

[2] = qHTS assay to identify small molecule agonists of the hypoxia (HIF-1) signaling pathway (AID 1224846; active = well fitted activation curve with a large enough effect in the signal ratio in the repeat runs, not every such curve was filed as active; the % refers to the signal ratio)
Summary of the method: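 Compounds added to ME-180 cells carrying hypoxia-response-element beta-lactamase reporter (0.5% dialyzed FBS, 5 h preplating), 17 h at 37C; agonist activity detected by CCF4-AM B/G FRET read-out.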

[3] = qHTS assay to identify small molecule agonists of H2AX - cell viability counter screen (AID 1224847; calls by dose curve; also: nearly all actives have a fitted effect of over 30% in size; also: potency is read from the fitted curve at half-maximal effect; as to activity change, negative = cytotoxicity: top concentration of the series differs between compounds)
Summary of the method: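 After overnight plating of 1000 CHO-K1 cells per well, a 15-concentration compound series was applied for 3 hr at 37C. Luminescence from CellTiter-Glo, read following 30 min at room temperature, reflected cell viability.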

[4] = qHTS RealTime-Glo MT Cell Viability Assay in HepG2 cells - 24 hour (AID 1224867); also: nearly all actives have a fitted effect of over 50% in size; also: potency is read from the fitted curve at half-maximal effect
Summary of the method: (§1)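 Luminescence read-out: viable HepG2 cells reduce a prosubstrate to a NanoLuc substrate, giving a signal proportional to live cell number. Reads taken at 0, 8, 16, 24, 32 and 40 h of compound exposure at 37 C.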

[5] = qHTS RealTime-Glo MT Cell Viability Assay in HEK293 cells - 32 hour (AID 1224868); also: nearly all actives have a fitted effect of over 50% in size; also: potency is read from the fitted curve at half-maximal effect; as to activity change, negative = cytotoxic: top concentration of the series differs between compounds
Summary of the method: (§2)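 Nonlytic real-time viability readout: viable cells convert prosubstrate to NanoLuc substrate, giving luminescence proportional to live cell number. HEK293, 600 cells/well, compound added after 5 h, continuous culture at 37 C.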

[6] = A CellTox Green Cytotoxicity Assay to monitor cytotoxicity in HEK293 cells - 0 hour (AID 1224869); also: nearly all actives have a fitted effect of over 50% in size
Summary of the method: (§3)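 Fluorescence from a DNA-binding dye excluded by viable cells was measured repeatedly in the same HEK293 wells (600 cells/well) during continuous compound exposure at 37 C. Each assay gives one read point: 0, 8, 16, 24, 32 or 40 h.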

[7] = qHTS RealTime-Glo MT Cell Viability Assay in HepG2 cells - 40 hour (AID 1224870); also: nearly all actives have a fitted effect of over 50% in size; also: potency is read from the fitted curve at half-maximal effect
Summary of the method: (§4)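 HepG2 cells (600/well) mixed with RealTime-Glo MT reagent, settled 5 h at 37 C/5% CO2 before compound addition. Nonlytic NanoLuc luminescence from viable-cell prosubstrate reduction read repeatedly during 40 h treatment at 37 C.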

[8] = A CellTox Green Cytotoxicity Assay to monitor cytotoxicity in HEK293 cells - 40 hour (AID 1224871); also: nearly all actives have a fitted effect of over 45% in size; also: potency is read from the fitted curve at half-maximal effect
Summary of the method: as §3

[9] = qHTS RealTime-Glo MT Cell Viability Assay in HEK293 cells - 16 hour (AID 1224872); also: nearly all actives have a fitted effect of over 50% in size; also: potency is read from the fitted curve at half-maximal effect; as to activity change, negative = cytotoxicity: top concentration of the series differs between compounds
Summary of the method: as §2

[10] = qHTS RealTime-Glo MT Cell Viability Assay in HepG2 cells - 8 hour (AID 1224873); also: nearly all actives have a fitted effect of over 55% in size; also: potency is read from the fitted curve at half-maximal effect
Summary of the method: as §4

[11] = qHTS RealTime-Glo MT Cell Viability Assay in HEK293 cells - 40 hour (AID 1224874); details: RealTime-Glo luminescence; max response: active compounds read low; also: nearly all actives have a fitted effect of over 50% in size; also: potency is read from the fitted curve at half-maximal effect
Summary of the method: (§5)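 Luminescence, which tracks viable cell number through reduction of the prosubstrate to a NanoLuc substrate, was read over continuous 37 C culture. Cells (600/well) were premixed with reagent and rested 5 h before 23 nL of compound in DMSO was pinned.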

[12] = A CellTox Green Cytotoxicity Assay to monitor cytotoxicity in HEK293 cells - 24 hour (AID 1224875); also: nearly all actives have a fitted effect of over 45% in size; also: potency is read from the fitted curve at half-maximal effect
Summary of the method: as §3

[13] = A CellTox Green Cytotoxicity Assay to monitor cytotoxicity in HepG2 cells - 16 hour (AID 1224876); also: nearly all actives have a fitted effect of over 45% in size; also: potency is read from the fitted curve at half-maximal effect
Summary of the method: (§6)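 Real-time cytotoxicity: fluorescence of a cell-impermeant cyanine dye binding DNA of dead HepG2 cells, measured repeatedly (0–40 h) during compound exposure at 37 C. Cells seeded 600/well with reagent, dosed after 5 h.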

[14] = qHTS RealTime-Glo MT Cell Viability Assay in HepG2 cells - 32 hour (AID 1224877); also: nearly all actives have a fitted effect of over 55% in size; also: potency is read from the fitted curve at half-maximal effect
Summary of the method: as §1

[15] = A CellTox Green Cytotoxicity Assay to monitor cytotoxicity in HepG2 cells - 24 hour (AID 1224878); also: nearly all actives have a fitted effect of over 45% in size; also: potency is read from the fitted curve at half-maximal effect
Summary of the method: as §6

[16] = A CellTox Green Cytotoxicity Assay to monitor cytotoxicity in HepG2 cells - 40 hour (AID 1224879); also: nearly all actives have a fitted effect of over 40% in size; also: potency is read from the fitted curve at half-maximal effect
Summary of the method: as §6

[17] = qHTS RealTime-Glo MT Cell Viability Assay in HEK293 cells - 0 hour (AID 1224880)
Summary of the method: as §5

[18] = A CellTox Green Cytotoxicity Assay to monitor cytotoxicity in HEK293 cells - 32 hour (AID 1224881); also: nearly all actives have a fitted effect of over 40% in size
Summary of the method: as §3

[19] = qHTS assay to identify small molecule antagonists of the estrogen related receptor (ERR) signaling pathway from Tox21 library (AID 1224848); also: nearly all actives have a fitted effect of over 50% in size; also: potency is read from the fitted curve at half-maximal effect
Summary of the method: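 Compounds dissolved in DMSO are pin-transferred onto ERR reporter cells (2,000 per well) that have settled for 6 h at 37 C. Plates then incubate 18 h at 37 C before ONE-Glo luciferase reagent and a luminescence read 30 min later.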

[20] = qHTS assay to identify small molecule agonists of the estrogen related receptor (ERR) signaling pathway from Tox21 library (AID 1224849; calls by dose curve; also: nearly all actives have a fitted effect of over 15% in size); details: ERR reporter cell line, ONE-Glo luciferase, 18 h; at 92.4 µM (top of the series) unless noted
Summary of the method: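 Luminescent agonist read-out (One-Glo, 30-minute room-temperature incubation) following 18-hour compound treatment at 37 C of the ERR cell line, which had been plated 6 hours before dosing.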
% is scaled to controls: 0 for no effect and ±100 for the full control effect.

CCCCCCCC(C)=O
inactive: Potency [1] | outcome [2] | Potency [3] | Potency [4] | Potency [5] | Potency [6] | Potency [7] | Potency [8] | Potency [9] | Potency [10] | max response [11] 0.179% | Potency [12] | Potency [13] | Potency [14] | Potency [15] | Potency [16] | Potency [17] | Potency [18]

Cc1cn[nH]c1
inactive: Potency [1] | outcome [2] | Potency [3] | Potency [4] | Potency [5] | Potency [6] | Potency [7] | Potency [8] | Potency [9] | Potency [10] | max response [11] 7.93% | Potency [12] | Potency [13] | Potency [14] | Potency [15] | Potency [16] | Potency [17] | Potency [18]

CCCCOCC
inactive: Potency [1] | outcome [2] | Potency [3] | Potency [19] | activity change, positive = activation [20] -0.464% | Potency [4] | Potency [6] | Potency [8] | Potency [10] | Potency [12] | Potency [13] | Potency [14] | Potency [15] | Potency [16] | Potency [18]

CCCCCCCCCCCCCCCCCO
inactive: activation (H2AX phosphorylation) [1] -3.22% [at 31.6 µM] | activation [2] -0.342% [at 15.8 µM] | activity change, negative = cytotoxicity [3] -0.549% [at 31.6 µM] | activity, negative = inhibition [19] -9.79% [at 19 µM] | activity change, positive = activation [20] -4.89% [at 19 µM] | activity change, negative = cytotoxicity [4] 0.355% [at 15.8 µM] | cytotoxicity [6] -13.6% [at 15.8 µM] | activity change, negative = cytotoxic [7] -3.35% [at 15.8 µM] | cytotoxicity increase [8] -18.9% [at 15.8 µM] | activity change, negative = cytotoxicity [9] -0.33% [at 15.8 µM] | max response [11] 0.671% | activity change [12] -19.9% [at 15.8 µM, active compounds read high] | cytotoxicity increase [13] 1.01% [at 15.8 µM] | activity change, negative = cytotoxic [14] -2.69% [at 15.8 µM] | cytotoxicity [15] 1.75% [at 15.8 µM] | cytotoxicity increase [16] 4.05% [at 15.8 µM] | activity change, negative = cytotoxicity [17] -0.227% [at 15.8 µM] | cytotoxicity increase [18] -22.2% [at 15.8 µM]

CO[Si](CCC1CCC2OC2C1)(OC)OC (configuration not stated)
inactive: Potency [1] | outcome [2] | Potency [3] | Potency [19] | activity change, positive = activation [20] 0.732% | Potency [4] | Potency [5] | Potency [6] | Potency [8] | Potency [9] | max response [11] 8.81% | Potency [12] | Potency [13] | Potency [14] | Potency [15] | Potency [16] | Potency [17] | Potency [18]

CCCCCCCCCCCCCCNCCO
active: Potency [1] 43.8 µM | Potency [3] 55.2 µM | Potency [4] 13.4 µM | Potency [5] 13.4 µM | Potency [7] 10.7 µM | Potency [8] 19 µM | Potency [9] 21.3 µM | Potency [10] 19 µM | Potency [11] 12 µM | Potency [12] 19 µM | Potency [13] 10.7 µM | Potency [14] 10.7 µM | Potency [15] 7.56 µM | Potency [16] 7.56 µM
inactive: outcome [2] | Potency [6]

Cc1c(C(=O)O)cccc1[N+](=O)[O-]
inactive: Potency [1] | outcome [2] | Potency [3] | Potency [4] | Potency [5] | Potency [6] | Potency [7] | Potency [8] | Potency [9] | Potency [10] | max response [11] -5.1% | Potency [12] | Potency [13] | Potency [14] | Potency [15] | Potency [16] | Potency [17] | Potency [18]

C[C@]12CC[C@H]3C(=CCc4cc(O)ccc43)[C@@H]1CCC2=O
inactive: Potency [1] | outcome [2] | activity change, positive = activation [20] -51.5% | Potency [6] | Potency [7] | Potency [8] | Potency [12] | Potency [13] | Potency [14] | Potency [15] | Potency [17] | Potency [18]
active: Potency [3] 101 µM | Potency [19] 61.1 µM

COc1ccc2sc(C(=O)Nc3nnn[nH]3)c(OC(C)C)c2c1
active: Potency [19] 24.2 µM
inactive: Potency [1] | outcome [2] | Potency [3] | activity change, positive = activation [20] -42.5% | Potency [4] | Potency [6] | Potency [7] | Potency [8] | Potency [9] | Potency [10] | Potency [12] | Potency [13] | Potency [14] | Potency [15] | Potency [16] | Potency [17] | Potency [18]

CC1(C)COCN1
inactive: Potency [1] | outcome [2] | Potency [3] | Potency [19] | activity change, positive = activation [20] 5.19% | Potency [4] | Potency [5] | Potency [9] | Potency [10] | max response [11] -0.12% | Potency [13] | Potency [14] | Potency [15] | Potency [16] | Potency [17]

Clc1cc(Cl)c(-c2c(Cl)c(Cl)cc(Cl)c2Cl)cc1Cl
inactive: Potency [1] | outcome [2] | Potency [3] | Potency [19] | activity change, positive = activation [20] 21.1% [at 42.5 µM] | Potency [4] | Potency [6] | Potency [8] | Potency [9] | Potency [10] | Potency [12] | Potency [13] | Potency [14] | Potency [15] | Potency [16] | Potency [17]

CCCCCCS
inactive: Potency [1] | outcome [2] | Potency [3] | Potency [4] | Potency [5] | Potency [6] | Potency [7] | Potency [8] | Potency [9] | Potency [10] | max response [11] 6.5% | Potency [12] | Potency [13] | Potency [14] | Potency [15] | Potency [16] | Potency [17]

Clc1nc2ccccc2s1
inactive: Potency [1] | outcome [2] | Potency [3] | Potency [4] | Potency [5] | Potency [6] | Potency [7] | Potency [8] | Potency [9] | Potency [10] | max response [11] -10.6% | Potency [12] | Potency [13] | Potency [14] | Potency [15] | Potency [16] | Potency [17] | Potency [18]

CC(C)=CC1CC(C)CCO1 (configuration not stated)
inactive: Potency [1] | outcome [2] | Potency [3] | Potency [4] | Potency [5] | Potency [6] | Potency [7] | Potency [8] | Potency [9] | Potency [10] | max response [11] 2.02% | Potency [12] | Potency [13] | Potency [14] | Potency [15] | Potency [16] | Potency [17] | Potency [18]
